Assay results reported in PubChem BioAssay (NCI).
The panel holds about 83,000 compounds, 20% with a hit somewhere; the sample as a whole holds those more often.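 Step 1: grow cells in 96-well plates. Step 2: add test compound at a single concentration. Step 3: incubate 48 h. Step 4: record percent growth.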 Active and inactive are the calls of the source.

These compounds were tested on HS 578T breast (assay: NCI-60 one-dose screen, 48 h (100 = growth as untreated, 0 = no growth, -100 = all killed)). Conditions: 10 µM unless noted.
Procedure: Growth inhibition of the HS 578T human tumor cell line is measured as a screen for anti-cancer activity. Cells are grown in 96 well plates and exposed to the test compound for 48 hours. Compounds are tested at a single concentration, which is 10^-5 M for most compounds. The reported endpoint is percent growth (GI% or GIPRCNT), where numbers from 0 - 100% represent growth inhibition, and numbers from -100% - 0 represent cell death. For example, a value of 40 represents 60% growth inhibition. A value of 0 means no net growth occurred over the course of the experiment. A value of -40 indicates 40% of cells at the beginning of the experiment died by the end of the experiment. A value of -100 means all cells are dead at the end of the experiment.
NCI-60 Human Tumor Cell Lines Screen was performed using the standard one-dose NCI protocol, which is described in more detail at https://dtp.cancer.gov/discovery_development/nci-60/default.htm.
Compounds with GIPRCNT values below 10 were considered active. Activity score was based on GIPRCNT using the following formula: […]
Score is 0 for GIPRCNT values of 100 or above, 50 for GIPRCNT values of 0, and 100 for GIPRCNT values of -100.

Compound | growth
Cc1ccc(-c2[nH][nH]c(=O)c2-c2nc3ccccc3s2)cc1 | 97.3% (inactive)
CCCCNC(=O)Oc1ccc(/C(=C(\C)c2ccccc2)c2ccc(OCCN3CCCCC3)cc2)cc1 | 56.9% (inactive)
O=C1c2cccc3c(-c4ccc5c(c4)ncn5C4CCCCC4)ccc(c23)C(=O)N1CCO | 94.7% (inactive)
O=C(CCN1CCCC1)Nc1ccc2c(Nc3ccc(Br)cc3)c3ccccc3nc2c1 | 58.6% (inactive)
O=C(NO)c1ccc(-n2nc(-c3ccccc3)c3ccccc32)cc1 | 55.5% (inactive)
CCN(c1ccccc1)S(=O)(=O)c1cc([N+](=O)[O-])ccc1Cl | 82% (inactive)
COc1ccc(C(=O)/C=C/c2cc3ccccc3n3nnnc23)cc1 | 106% (inactive)
COc1cc2cc(Oc3cccc(NC(=O)Nc4cc(C(F)(F)F)cc(C(F)(F)F)c4)c3)c(C)nc2cc1OC | -10.7% (active)
O=C1Nc2cc(-c3cccc(O)c3)ccc2/C1=C/c1ccc[nH]1 | -4.18% (active)
CC(=O)c1ccc(NS(=O)(=O)c2cccc(C(=O)Nc3ccc(Br)cc3)c2)cc1 | 79.7% [25 µM] (inactive)
CN[C@@H](C)C(=O)N[C@H]1CCS[C@H]2CC(C)(C)[C@@H](C(=O)N[C@H]3c4ccccc4C[C@H]3OCC#CC#CCO[C@@H]3Cc4ccccc4[C@@H]3NC(=O)[C@H]3N4C(=O)[C@@H](NC(=O)[C@H](C)NC)CCS[C@H]4CC3(C)C)N2C1=O | 82.2% (inactive)
O=[N+]([O-])c1ccc(NC(=S)N/N=C/c2cc3ccccc3n3nnnc23)cc1 | 67% (inactive)
O=S(=O)(NCCNc1nccc(-c2c(-c3cccc(O)c3)nc3occn23)n1)c1ccc(C(F)(F)F)cc1 | 100% (inactive)
O=C(CCN1CCCC1)Nc1ccc2c(NCCCCc3ccccc3)c3ccccc3nc2c1 | -9.34% (active)
Cc1cccc(NC(=O)Nc2ccc(-c3ccc4c(c3)NC(=O)/C4=C\c3ccc[nH]3)cc2)c1 | 95.7% (inactive)
O=C(/C=C(O)/C=C/c1ccc(SC(F)(F)F)cc1)/C=C/c1ccc(SC(F)(F)F)cc1 | 98.2% (inactive)
O=C1C=CC(=O)N1c1cccc(Cl)c1 | 113% (inactive)
CC(=O)O[C@H]1Cc2c([nH]c3ccccc23)[C@@H](c2ccc(Cl)cc2)N1C(=O)CCNC(C)(C)C | 62.3% (inactive)
CC(=O)Nc1ccc(-c2ccc3c(c2)NC(=O)/C3=C\c2ccc[nH]2)cc1 | 110% (inactive)
O=C1Nc2ccccc2/C1=C\c1c(-c2ccccc2)nc2ccccn12 | 69.5% (inactive)

Compound | growth
CCCCCCCC(=O)OCC/C=C/C1OC1C1OC(=O)/C=C\C=C\C(=O)N(C(C)=O)C(=O)/C=C(/C)CCC2OC2C1OC(=O)NC(C)=O (stereo not given) | 87.5% (inactive)
NS(=O)(=O)c1ccc(Cn2c(SCC(=O)N/N=C/c3ccccc3O)nc3ccccc3c2=O)cc1 | 71.6% (inactive)
CNC(=O)c1cc(Cn2nc(C)c(NC(=O)Nc3ccc(Cl)c(C(F)(F)F)c3)c2C)ccn1 | 97.1% (inactive)
O=C(O)c1ccc(-c2nn(-c3ccc(C(F)(F)F)cc3)cc2CNc2ccc(Oc3ccccc3)cc2)cc1 | 95.7% (inactive)
N#CC(C(=O)/C(=N/NC(=O)c1ccccc1O)C(C#N)c1ccccc1)c1ccccc1 (stereo not given) | 24.1% (inactive)
O=C(/C=C/c1ccc(F)cc1)c1ccc(NC(=O)N2CCN(c3cc4c(cc3F)c(=O)c(C(=O)O)cn4C3CC3)CC2)cc1 | 90.3% (inactive)
CN1CCN(c2ccc(NC3=C(Cl)C(=O)c4ncccc4C3=O)cc2C(F)(F)F)CC1 | 92.9% (inactive)
COc1cc(C2=NN(C(C)=O)C(c3cc(OC)c(OC)c(OC)c3)C2)ccc1O (stereo not given) | -1.42% (active)
COc1ccc(CNCCN2C(=O)c3ccc4c5c(ccc(c35)C2=O)C(=O)N(CCNCc2ccc(OC)c(OC)c2OC)C4=O)c(OC)c1OC | -34.6% (active)
COc1cccc(-c2cc(C(=O)Nc3ccc(/C=C/c4ccc(OC5CCN(C)CC5)cc4)cc3)ccc2OC)c1 | -22.9% (active)
CCCCCOc1ccc(/C=N/Nc2cc(C)nc3ccc(Cl)cc23)cc1 | 51.3% (inactive)
COc1ccc(-c2cnc3c(-c4cccc5cnccc45)cnn3c2)cc1 | 74% (inactive)
O=C(/C(=C\c1ccc([N+](=O)[O-])cc1)S(=O)Cc1ccc(Cl)cc1)c1ccc(Cl)cc1 (stereo not given) | 85.1% (inactive)
COc1cc2oc(-c3cccc(C(=O)Nc4ccc(Br)cc4)c3)cc(=O)c2c(OC)c1OC | 65.2% (inactive)
CN(C)CCn1c2ccc(Br)cc2c2nc3ccccc3nc21 | 77.8% (inactive)
CCN(CC)CCOc1ccc(NC(=O)C(C(C)C)N2C(=O)/C(=C/c3ccc(Br)cc3)SC2=S)cc1 (stereo not given) | 84.2% (inactive)
Cc1ncc(C(=O)Nc2ccc(CN3CCN(C)CC3)c(C(F)(F)F)c2)cc1C#Cc1cnc(N)cc1C#N | -18.2% (active)
CCCCCC(=O)Oc1ccc(/C(=C(/C)Cc2ccc(OC)cc2)c2ccc(OCCCN(C)C)cc2)cc1 | 59.9% (inactive)
CC/C(=C\c1ccc(OC)cc1)C(=O)c1ccc(OC)cc1 | 99.9% (inactive)
O=C1Nc2ccccc2/C1=C\c1c(-c2ccc(F)cc2)nc2ccccn12 | 91.5% (inactive)
